# Screening data: PubChem, National Center for Advancing Translational Sciences (NCATS)
# Pf growth 96h – inhibits malaria parasite growth, 96 h; AID 504834; hit rate 6.9% among 320,000; P. falciparum luciferase reporter growth, 96 h; Potency, µM (highest dose often 28.7 µM), for the others: at the top dose activity change, negative = inhibition, usual class: inhibitors; further: potency means the concentration at half of the fitted maximal effect; on the % scale 0 is the no-effect control and ±100 the full control effect
#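 Parasite growth measured via integrated firefly luciferase reporter in P. falciparum. Infected erythrocytes at 2% hematocrit, 0.05% parasitemia final were treated 96 hours at 37 C under 5% CO2, and luminescence was read.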
# Shiga toxin inh – blocks Shiga toxin action in Vero cells | Vero cells, Shiga toxin protein synthesis inhibition reporter | inhibition, % at 38.7 µM | hit rate 9.2% among 290,000 | AID 2315; in the data active means inhibition mostly above about 28%, no sharp cut-off; inactive means mostly below about 43%; further: 0% is about no effect
# Pf growth 48h – P. falciparum growth inhibition at 48 hours (one generation) | P. falciparum luciferase growth in erythrocytes, 48 h | Potency, µM (highest dose often 28.7 µM), without a hit: top-dose activity change, negative = inhibition, hits mostly inhibitors | hit rate 5.9% among 310,000 | AID 504832; further: potency means the concentration at half of the fitted maximal effect; on the % scale 0 is the no-effect control and ±100 the full control effect
#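 A one-generation exposure of luciferase-tagged malaria parasites in RPMI 1640/Albumax erythrocyte culture, 37 C and 5% CO2. Inhibition is inferred from decreased luminescence after adding detection reagent.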
# Cycloheximide cs – counter-screen for Shiga toxin inhibitors: cycloheximide protein synthesis inhibition; cell reporter, cycloheximide protein synthesis inhibition counterscreen; max response, %; hit rate 12% among 300,000; AID 2314; in the data active means max response mostly above about 13%, no sharp cut-off; inactive means mostly below about 14%; further: read at 38.3 µM for the half of the compounds with a filed dose; 0% is about no effect
# * marks the source's active call; other numbers are inactive results; u = inconclusive; x = no result given; [ ] = another dose, or the depositor's remark. This is a sample that favours compounds with a hit; in the whole collection about 21% have one here. Unless noted, the call rests on the fitted dose curve; in most records, active means well fitted inhibition curve with a large enough effect; inconclusive means small, poorly fitted or top-dose-only effect, or another doubt; inactive means no such curve, though single readings can be large or run the other way.
SMILES,Pf growth 96h,Shiga toxin inh,Pf growth 48h,Cycloheximide cs
CCc1cc(=O)oc2cc(OCC(=O)O)c(Cl)cc12,x,-2,7%,-1
Cc1ccc(-c2nnc(-c3cccs3)o2)cc1,-6%,72*,90%,31*
Cc1ccc(CN2CCNC(=O)C2CC(=O)NCc2cc(C)n(C)n2)cc1 (configuration not stated),u,-5,14%,2
O=C(Nc1cc2c(oc1=O)CCCC2=O)c1ccccc1,63%,17*,44%,33*
CCc1ccc(C(=O)COC(=O)c2cccs2)cc1,x,52,166%,23*
Cn1c(=O)[nH]c(=O)c2c1nc(N1CCNCC1)n2Cc1cccc2ccccc12,u,-18,u,-1
COc1ccc(-c2nc(C)c(C(C)=O)n2O)cc1,4.7µM*,1,10%,15
COc1cc(C(=O)N/N=C/c2cccc(Oc3ccccc3)c2)ccc1O,11%,8,20%,9
Cc1[nH]c2ccccc2c1/C=C(\C#N)C(=O)NC1CC1,106%,129*,42%,55*
Cc1cc(NC(=O)c2c(Br)c(C)nn2C)no1,0%,39,-1%,0
COc1ccc(OC)c(/C=N/NC(=O)CSc2cc(C)nc3c(OC)cccc23)c1,8.3µM*,-18,-10%,-1
O=C(NC1CCCCC1)C12CC3CC(C1)CC(n1cncn1)(C3)C2,58%,-17,4%,-1
Cc1ccc(N=C2NC(=O)C(CO)(CO)S2)cc1,u,10,11%,8.8*
COc1ccc(CCNC(=O)C(=O)Nc2ccc3c(c2)OCO3)cc1OC,9%,-4,-6%,2
COc1cc(CN2CCN(C(=O)c3ccccc3F)CC2)cc(OC)c1OC,7%,-12,-6%,-1
O=C(CCc1nc2ccccc2s1)c1ccccc1,u,4,62%,37*
CCc1c(C)nc2ccc(Br)cc2c1Cl,15%,23,2%,13
COc1ccccc1N1CCN(C(=O)CN2C(=O)c3ccccc3C2=O)CC1,75%,6,12%,11
COc1ccc(S(=O)(=O)N2CCC(Cc3ccccc3)CC2)cc1NC(C)=O,4.7µM*,-3,34%,-2
CCN(CC)c1cc(C)c2cc(NC(=O)c3cccs3)ccc2n1,u,40,u,23*
Cc1cc(C)cc(C(=O)Nc2nnc(SCC(=O)NCC3CCCO3)s2)c1 (configuration not stated),34%,-8,6%,-1
Cc1cc(NC(=O)CCCC(=O)Nc2ccc(F)cc2)no1,8.3µM*,-6,11%,1
COc1ccc(S(=O)(=O)N2CCC(C(=O)NCC3CC3)CC2)cc1,3%,-6,10µM*,-4
Cc1nc2c(s1)sc1ccccc12,-3%,86,49%,19*
O=Cc1ccc(C(=O)OCC(=O)Nc2ccc(F)cc2F)cc1,10%,31,27%,-5
SMILES,Pf growth 96h,Shiga toxin inh,Pf growth 48h,Cycloheximide cs
C=C1C2(C(=O)Nc3nccs3)CCC(C2)C1(C)C (configuration not stated),x,-7,1.2µM*,10
Fc1ccc(Nc2nc(Oc3ccccc3F)nc(N3CCCC3)n2)cc1,x,-12,1.5µM*,7
OC1(c2cccc(C(F)(F)F)c2)CCNCC1,13µM*,16,-1%,-2
O=C(COC(=O)C1CC(=O)N(Cc2ccco2)C1)c1ccc(OC(=O)c2ccccc2)cc1 (configuration not stated),u,72*,-24%,33*
COc1ccc(Nc2ccc(Cl)nn2)cc1,1%,54,x,15*
CSc1cnc2c(=O)n(C)c(=O)[nH]c2n1,9%,17,-1%,-1
O=C(NC1=NCCS1)c1sc2ccccc2c1Cl,35%,93*,47%,47*
CC(=O)N1c2c(cc(Br)cc2S(=O)(=O)N2CCCCC2)CC1C (configuration not stated),109%,-8,u,-8
CCC/C(O)=C1\C(=O)CC(c2ccccc2)CC1=NCCc1c(C)[nH]c2ccccc12 (configuration not stated),u,-13,2.6µM*,4
Cc1noc(C)c1COC(=O)[C@@H](NC(=O)c1ccccc1)C(C)C,-3%,-3,0%,-1
N#Cc1nc(COc2ccc(-c3ccccc3)cc2)oc1NCCCN1CCOCC1,u,27,u,13
COc1ccc(N(Cc2cc3ccc(C)cc3[nH]c2=O)C(=O)c2ccco2)cc1,-29%,-28,2%,-3
COc1ccc(CCN(C)C(=O)/C=C/c2c(Cl)nc3ccccn23)cc1OC,u,-5,12µM*,14
COC(=O)[C@H](Cc1ccccc1)NC(=O)c1ccc2ccccc2n1,215%,41*,207%,18
Cc1cc(C(=O)NCCCN2CCCC2=O)cs1,x,6,25%,4
CCOc1ccccc1OCCCC(=O)N1CCN(S(=O)(=O)c2ccc(C)cc2C)CC1,10µM*,x,u,x
Cc1sc2ncnc(N(C)Cc3ccco3)c2c1C,-29%,-4,x,-3
COC(=O)CNC(=O)C1CCN(S(=O)(=O)c2cccc3nsnc23)CC1,13µM*,3,17%,2
c1coc(-c2ccnc(-c3ccncc3)n2)c1,13%,15,-1%,11
Cc1ccccc1-n1ncc2c1CC(C)(C)CC2NC(=O)CCCN1CCCC1=O (configuration not stated),-9%,-4,0%,-3
O=C(N/N=C/c1ccc(Sc2ccccn2)o1)c1cccc([N+](=O)[O-])c1,u,8,-18%,-1
CCn1nnnc1SCC(=O)c1ccc2c(c1)OCCO2,48%,113*,118%,52*
COc1ccc(CC(=O)NCC2CCCN(Cc3ccc(OC(F)(F)F)cc3)C2)cc1 (configuration not stated),u,-11,9.3µM*,-2
O=C(O)CNC(=O)c1ccc(NC(=O)/C(=C/c2ccccc2)NC(=O)c2ccccc2)cc1,19%,-4,1%[0.00184 µM],-4
O=[N+]([O-])c1ccc(/C=N/n2c(CO)nc3ccccc32)s1,u,-11,4.7µM*,-6
SMILES,Pf growth 96h,Shiga toxin inh,Pf growth 48h,Cycloheximide cs
CC(=O)Cn1ncc(N2CCCCC2)c(Cl)c1=O,45%,47,40%,21*
COc1ccc(CC(=O)NNc2ncnc3c2cnn3-c2ccc(C)cc2)cc1OC,0%,33,26%,15*
O=C(Nc1ccsc1C(=O)O)c1ccc(Cl)cc1,61%,85*,x,27*
CC(C)C(=O)Nc1cccc(NC(=S)NC(=O)c2ccccc2Cl)c1,9%,14,2%,25*
CN(C(=O)COC(=O)c1nc(Cl)c(Cl)c(Cl)c1Cl)C1CCS(=O)(=O)C1 (configuration not stated),51%[1.15 µM],60,31%[1.15 µM],54*
CCOc1ccc(S(=O)(=O)N2CCOCC2)cc1NS(=O)(=O)c1ccc(OC)c([N+](=O)[O-])c1,-20%,x,6%,x
